Source: PubChem
MARV entry inh: blocks Marburg virus binding to or entry into cells | Potency, µM (highest dose often 37.8 µM), actives largely listed as inhibitors | Marburg virus pseudotyped entry inhibition, cell reporter | AID 540276 | 300,000 compounds, 1.8% hits; calls by dose curve; tested in HEK293 cells
VACV mCherry inh: inhibitors of vaccinia virus infection (mCherry reporter signal); Vaccinia virus mCherry reporter infection, fluorescence; Potency, µM (series often up to 36.5 µM), usual class: inhibitors; 310,000 compounds, 0.63% hits; calls by dose curve; tested in A549 cells; note: nearly all actives have a fitted effect of over 35% in size
HCMV antiviral: blocks human cytomegalovirus replication. HFF cells, HCMV-luciferase reporter, 72 h; stronger effect = lower value. activity change, negative = inhibition, % at 57.5 µM. 410,000 compounds, 4.5% hits. AID 1259415; in the data active = activity change below about -60%; inconclusive = no clear call, values can overlap the other calls; inactive = above about -39%
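Luciferase read-out from HCMV-luciferase-infected HFFs (MOI 1 PFU/cell) 72 h post infection at 37C; compounds added after 16 h cell attachment; activity normalized between buffer-only basal and Salinomycin (10uM) inhibitor controls.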
FMDV inh: foot and mouth disease virus antiviral activity; 410,000 compounds, 1.2% hits; Potency, µM (top dose mostly 57.9 µM), most hits filed as inhibitors; FMDV antiviral cell-based qHTS; calls by dose curve; tested in HEK293T cells; note: read-out not given here; nearly all actives have a fitted effect of over 45% in size
Lassa entry inh: inhibitors of Lassa virus binding or cell entry; 300,000 compounds, 1.2% hits; Potency, µM (top dose mostly 37.9 µM), most hits filed as inhibitors; Lassa virus pseudotype entry inhibition, cell reporter; AID 540256; calls by dose curve; tested in HEK293 cells; note: nearly all actives have a fitted effect of over 50% in size
Vaccinia Venus: vaccinia inhibition (Venus reporter); Vaccinia virus Venus reporter expression, fluorescence; 330,000 compounds, 0.46% hits; Potency, µM (top dose mostly 36.5 µM), hits mostly inhibitors; calls by dose curve; tested in A549 cells; note: nearly all actives have a fitted effect of over 30% in size
A number is an active result; 0 = inactive; ? = inconclusive; - = not tested or not shown; [ ] = another dose, or the depositor's remark. The list is not random: actives were taken first. Their share in the collection is about 6.5%.

SMILES | MARV entry inh | VACV mCherry inh | HCMV antiviral | FMDV inh | Lassa entry inh | Vaccinia Venus
Cc1cccc(CS(=O)(=O)c2ncc(Cl)c(C(=O)NCc3ccccc3)n2)c1 | 4.5µM | 0[7.34 µM] | -92 | 32µM | ? | 0[7.34 µM]
O=C(c1cc(-c2ccccc2)on1)N1CCCCCC1 | ? | 0 | 0 | 0 | 13µM | 0
O=C(c1cnn(C(=O)COc2ccc(Cl)cc2)c1)c1ccccc1O | ? | 0 | ? | 0 | 0 | 0
CC1Sc2ccc(S(=O)(=O)NCCc3ccc(S(N)(=O)=O)cc3)cc2NC1=O (stereo not given) | 0 | 0 | ? | 0 | 0 | 0
O=C(Nc1c(C(=O)c2ccc(Cl)cc2)oc2ccccc12)c1cc(=O)c2ccccc2o1 | ? | 0 | 0 | 0 | 0 | 0
CC(C)c1cc(C(=O)N2CCCC(CCC(=O)N3CCN(c4ccccn4)CC3)C2)no1 (stereo not given) | 0 | 0 | -62 | ? | 0 | 0
CCN(CC)CCNC(=O)c1nn(-c2ccc(Cl)cc2)c2c1CCc1cc(OC)ccc1-2 | ? | ? | 0 | ? | ? | 13µM
CC(C)CC(=O)NC(c1ccccc1)c1c(O)ccc2ccccc12 (stereo not given) | ? | 0 | 0 | 0 | 0 | 0
O=C(COCc1cc(-c2ccc3c(c2)OCO3)on1)NCc1ccc(F)cc1 | - | 0 | 0 | 0 | 0 | 0
CCCC[C@H](CN[C@@H](CNC)[C@H](C)CC)NCCC12CCC(CC1)C2 | - | 22.4µM | -96.5 | 0 | - | 22.4µM
C[n+]1ccnc2ccccc21 | - | 7.9µM | - | - | - | 2.2µM
COC(=O)c1ccc(OC)c(CN2C(=O)N(c3ccc(C(C)=O)cc3)S(=O)(=O)c3ccccc32)c1 | - | 0 | ? | ? | ? | 0
COc1ccc2c(c1)CCCC1(CCCO2)CCCO1 (stereo not given) | - | - | 0 | - | - | -
CC1(C)Oc2ccc3ccc(=O)oc3c2-c2cnoc21 | 0 | 0 | 0 | 0 | - | 0
O=C(NCc1ccccc1Cl)c1cc2cccc3c2n1CCS3 | - | 0 | 0 | 0 | ? | 0
O=c1c2ccccc2n(Cc2ccccc2Cl)c(=O)n1CCc1ccccc1 | 0 | 0 | 0 | 0 | ? | 0
Cc1nc2ccccc2n1CCc1nc2c3ccccc3nc(SCC(=O)Nc3cccc(C(F)(F)F)c3)n2n1 | - | 0 | -60.7 | 0 | 0 | ?
Cc1cc(C)c(C(=O)CSc2nc3ccccc3c(=O)[nH]2)cc1C | 0 | 0 | 0 | 0 | 0 | 0
CN1CCN(C(=O)c2ccc(-c3cccs3)s2)CC1 | ? | 0 | 0 | 0 | 0 | 0
COc1cc(C2CC(=O)c3c([nH]c(C(=O)OCCOC(C)C)c3C)C2)cc(OC)c1OC (stereo not given) | ? | 0 | -63 | 11µM | ? | 0
C[C@H]1[C@H](c2ccccc2)Oc2cccc(NCCc3ccccc3)c2S(=O)(=O)N1Cc1ccc(F)cc1 | - | - | 0 | - | - | -
Cc1ccc(Cc2nc(-c3ccccn3)no2)cc1 | 0 | 0 | 0 | 0 | ? | 0
C=CCn1c(SCc2ccc(C(=O)Nc3nccs3)cc2)nnc1-c1ccc(C)c(Cl)c1 | ? | ? | -94.3 | 28.2µM | 11.2µM | ?
CN(c1ccc(C(=O)N2CCOCC2)cc1)S(=O)(=O)c1ccc(Cl)cc1 | 0 | 0 | 0 | 0 | 0 | 0
CCOC(=O)COc1ccc([N+](=O)[O-])cc1-c1ccnc2cc(-c3ccc(C)cc3)nn12 | 0 | 0 | 0 | 0 | 0 | 0
SMILES | MARV entry inh | VACV mCherry inh | HCMV antiviral | FMDV inh | Lassa entry inh | Vaccinia Venus
COc1cc(C2CC(=O)c3c([nH]c(C(=O)OCc4ccc(C)cc4)c3C)C2)cc(OC)c1OC (stereo not given) | ? | ? | 0 | 14µM | 0 | 0[7.34 µM]
CCCOC(=O)CSc1nnc2ccc3ccccc3n12 | 0 | 0 | 0 | 0 | 0 | 0
CC(C)N1C(=O)C(Cc2nc3ccccc3c(=O)n2-c2ccccc2)c2ccccc21 (stereo not given) | 0 | 0 | -72 | 0 | ? | 0
COc1ccc(C2c3c(-c4ccccc4O)n[nH]c3C(=O)N2CCc2ccc(OC)c(OC)c2)cc1 (stereo not given) | ? | ? | 0 | ? | 5µM | 0
CCc1ccc(-c2nc(CSCC(=O)N3CCN(c4ccc(F)cc4)CC3)c(C)o2)cc1 | 0 | ? | -80 | ? | 0 | ?
CC1(C)Oc2ccc3ccc(=O)oc3c2/C(=C/Nc2ccc(O)cc2)C1=O | ? | 0 | -85 | ? | ? | ?
Cc1cc(C)n(-c2ccc(C(=O)OC(C)C(=O)Nc3ccc(C(N)=O)cc3)cc2)n1 (stereo not given) | 0 | 0 | 0 | 35µM | 0 | 0
COc1cc2c(cc1OC)[C@@]1(c3ccccc3)CCCC[C@H]1[C@@H]2NC(=O)C(F)(F)F | 0 | - | - | - | - | -
CC(=O)c1ccc(N2CCN(C(=O)COc3ccc4ccccc4c3)CC2)cc1 | - | 0 | -62 | 0 | - | 0
Cc1ccc(C(O)(c2ccc(C)c(C)c2)C2CN3CCC2CC3)cc1C (stereo not given) | - | - | -97 | ? | - | -
